Bioassay records as filed in PubChem BioAssay.
Most compounds without a hit are left out; they make up all but 2.2% or so of the library.
aSyn UTR inh: MLPCN primary screen, SNCA 5' untranslated region; 300,000 compounds, 0.82% hits; alpha-synuclein 5'UTR reporter, inhibitor activity; AID 1813; inhibition, % (tested at 7.5 µM); in the data active means inhibition above about 60%;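 further: H4 neuroglioblastoma cells stably carrying SNCA 5'UTR luciferase fusion; 0% = DMSO wells and 100% = positive control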
Ba/F3 V617F tox: lowers viability of Ba/F3 cells expressing EpoR and JAK2V617F. inhibition, % at 5.6 µM. 220,000 compounds, 1.1% hits. AID 1446. ATP luminescence;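 active means inhibition above the campaign mean plus 3 SD over all tested compounds, cut at about 24% in these data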;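 further: cytokine-independent growth of Ba/F3 cells driven by EpoR plus mutant JAK2; 0% = DMSO-treated cells and 100% = JAK inhibitor I control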
KLF5 inhibitor: suppresses KLF5 promoter-driven expression; DLD-1 KLF5 promoter-luciferase reporter, luminescence; 290,000 compounds, 0.23% hits; inhibition, % at 5 µM;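 active means inhibition above a per-plate limit of that plate's mean compound inhibition plus 3 SD, cut at about 60% in these data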;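 further: 0% = DMSO wells and 100% = LY294002 at 200 µM; higher means less KLF5 promoter-driven luciferase light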
APP transl inh: APP translation inhibition | SH-SY5Y APP 5'UTR-luciferase reporter, luminescence | inhibition, % at 2 µM | 190,000 compounds, 0.82% hits | AID 1285;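 active means inhibition above a set limit, derived from the sample mean plus 3 SD, cut at about 45% in these data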
BaF3 parental: reduces parental Ba/F3 cell viability, JAK2V617F counter-screen. CellTiter-Glo ATP luminescence. 220,000 compounds, 1.1% hits. AID 1486. inhibition, % at 5.6 µM;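 active means inhibition above a per-campaign cutoff, the mean inhibition of all tested compounds plus 3 SD, cut at about 27% in these data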;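 further: 0% = DMSO wells and 100% = JAK Inhibitor I control wells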
IEC-6 cytotox: kills IEC-6 intestinal cells in KLF5 counter-screen; IEC-6 cytotoxicity, luminescence viability; inhibition, % at 5 µM; 290,000 compounds, 0.78% hits; in the data active means inhibition above about 22%;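 further: 0% = plate median of test compound wells and 100% = cytotoxic reference compound wells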
BaF3 tox 2: parental Ba/F3 viability inhibition for JAK2V617F counter-screen. CellTiter-Glo luminescence; cells kept alive by added IL-3. AID 1520. 580 compounds, 31% hits. shares compounds with Ba/F3 V617F tox. inhibition, % at 5.6 µM;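 active means cell growth inhibition above the hit limit set in the earlier mutant JAK2 cell screen, cut at about 27% in these data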;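 further: plate controls were DMSO-treated cells for no effect and JAK Inhibitor I control wells for full effect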
JAK2V617F confrm: Ba/F3 EpoR-JAK2V617F viability loss, confirmation; inhibition, % at 5.6 µM; 580 compounds, 66% hits; CellTiter-Glo luminescence; shares compounds with Ba/F3 V617F tox;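 active means mean inhibition above the hit cutoff derived in the earlier primary screen, cut at about 25% in these data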;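 further: 0% = DMSO-treated cells and 100% = JAK inhibitor I control wells; higher means lower luminescence from reduced cell ATP and viability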
* hit, by the source's call.

How did CN1CCN(c2ccccc2NC(=O)c2ccccc2F)CC1 do in these assays?
aSyn UTR inh: -10.2; Ba/F3 V617F tox: -2.8; KLF5 inhibitor: -7.8; BaF3 parental: 1.0; IEC-6 cytotox: -6.0

What do the screens show for `COc1cccc(/C=N/Nc2nc3ccccc3[nH]2)c1O`?
aSyn UTR inh: 32.7; Ba/F3 V617F tox: 77.2*; KLF5 inhibitor: 36.3; BaF3 parental: 21.1; IEC-6 cytotox: 4.7; BaF3 tox 2: 59.0*; JAK2V617F confrm: 88.8*

How did Cc1nc([N+](=O)[O-])c(Br)n1Cc1ccccc1 do in these assays?
aSyn UTR inh: -8.2; Ba/F3 V617F tox: 35.7*; KLF5 inhibitor: -16.5; BaF3 parental: -6.9; IEC-6 cytotox: -0.5; BaF3 tox 2: -8.8; JAK2V617F confrm: 45.7*

What do the screens show for `CC(=O)c1ccc(NC(=O)COC(=O)CCc2ccc(S(=O)(=O)N3CCOCC3)cc2)cc1`?
aSyn UTR inh: -0.6; Ba/F3 V617F tox: -1.6; KLF5 inhibitor: -5.8; BaF3 parental: -3.4; IEC-6 cytotox: -0.5

How did Cc1cc(C)c2nc(SCC(=O)N3CC(=O)Nc4ccccc43)c(C#N)cc2c1 do in these assays?
aSyn UTR inh: 66.6*; Ba/F3 V617F tox: 66.8*; KLF5 inhibitor: -2.3; APP transl inh: 95.9*; BaF3 parental: 3.7; IEC-6 cytotox: -0.2; BaF3 tox 2: 96.6*; JAK2V617F confrm: 98.5*

What do the screens show for `Oc1ccc(C=Nc2cccc3ncccc23)c(O)c1`?
aSyn UTR inh: -21.0; Ba/F3 V617F tox: 51.7*; KLF5 inhibitor: -21.0; APP transl inh: 11.9; BaF3 parental: 16.0; IEC-6 cytotox: 18.4; BaF3 tox 2: -1.6; JAK2V617F confrm: -3.7

What do the screens show for `O=C(NCCS(=O)(=O)N1CCN(c2ccc(F)cc2)CC1)c1ccc(Br)o1`?
aSyn UTR inh: 127.2*; KLF5 inhibitor: -16.6; IEC-6 cytotox: -5.7

How did CCc1nc2ccc(C(=O)NCc3ccco3)cc2nc1CC do in these assays?
aSyn UTR inh: -0.1; Ba/F3 V617F tox: 2.9; KLF5 inhibitor: -13.6; APP transl inh: -5.0; BaF3 parental: 2.1; IEC-6 cytotox: 7.7

What do the screens show for `COC(=O)c1sccc1N/N=C/c1cccc(OC)c1O`?
aSyn UTR inh: -21.1; Ba/F3 V617F tox: 2.9; KLF5 inhibitor: -43.7; APP transl inh: -180.0; BaF3 parental: 4.7; IEC-6 cytotox: -4.6

Results for Oc1ccc(Cl)cc1N=Cc1sc2ccccc2c1Cl ?
aSyn UTR inh: -44.2; Ba/F3 V617F tox: 39.8*; KLF5 inhibitor: 18.4; APP transl inh: -22.1; BaF3 parental: 16.1; IEC-6 cytotox: -0.1; BaF3 tox 2: 21.5; JAK2V617F confrm: 86.0*

How did CCCCNC(=O)C1CCC(CNc2nc(=S)[nH]c3ccccc23)CC1 (stereo unspecified) do in these assays?
aSyn UTR inh: 26.8; Ba/F3 V617F tox: 1.8; KLF5 inhibitor: -1.4; APP transl inh: -0.9; BaF3 parental: 5.2; IEC-6 cytotox: -3.7

How did OCC1CCCC(n2cnc3c(=S)nc[nH]c32)O1 (stereo unspecified) do in these assays?
aSyn UTR inh: 8.9; Ba/F3 V617F tox: 24.5*; KLF5 inhibitor: -4.8; BaF3 parental: 21.7; IEC-6 cytotox: 11.3; BaF3 tox 2: -0.3; JAK2V617F confrm: 1.2

What do the screens show for `Cc1nn(Cc2ccc(Cl)cc2Cl)c(C)c1NC(=O)CCl`?
aSyn UTR inh: -46.9; Ba/F3 V617F tox: 29.5*; KLF5 inhibitor: -70.1; APP transl inh: -10.3; BaF3 parental: 5.2; IEC-6 cytotox: -1.2; BaF3 tox 2: 4.9; JAK2V617F confrm: 64.3*

How did Cc1ccc(NC(=O)COc2ccc(C(=O)c3ccccc3)cc2)c(O)c1 do in these assays?
aSyn UTR inh: 5.9; KLF5 inhibitor: -29.3; IEC-6 cytotox: -4.7

How did COc1ccccc1NS(=O)(=O)c1cc(-c2cnc(C3CC3)o2)ccc1C do in these assays?
aSyn UTR inh: 0.5; KLF5 inhibitor: 23.7; IEC-6 cytotox: 19.7

Results for Cc1nc([N+](=O)[O-])c(Sc2nc3ccccc3n2C)n1Cc1ccccc1 ?
aSyn UTR inh: 3.7; Ba/F3 V617F tox: 28.2*; KLF5 inhibitor: -34.2; APP transl inh: 1.4; BaF3 parental: -2.4; IEC-6 cytotox: 10.2; BaF3 tox 2: 5.4; JAK2V617F confrm: 91.5*
